# Test results from PubChem BioAssay AID504832 (National Center for Advancing Translational Sciences (NCATS), 2011).
# The campaign covered roughly 310,000 compounds. About 18,000 (5.8%) were called active. Where a call stands in place of a potency, no number is given. Inconclusive results (about 22%) are left out. The sample holds actives, similar compounds and a random draw of the others, so the mix is not that of the screen. Calls come from the whole dose curve; as a rule, active = well fitted inhibition curve with a large enough effect; inconclusive = small, poorly fitted or top-dose-only effect, or another doubt; inactive = no such curve, though single readings can be large or run the other way.
# Assay: Primary qHTS for delayed death inhibitors of the malarial parasite plastid, 48 hour incubation
# Settings: P. falciparum luciferase growth in erythrocytes; series mostly up to 28.7 µM
# In short: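 Compounds are pin-transferred into medium, infected erythrocytes (2% hematocrit, 0.1% parasitemia final) are added, and plates sit one parasite generation at 37 C in 5% CO2. Detection reagent is then added and luminescence measured.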
# Potency is the fitted concentration of half-maximal effect.
row,Compound,Potency
1,CC1CCCC(C)N1C(=O)CN1CCN(c2nc(-c3ccc(F)cc3)cs2)CC1 (stereo unspecified),11.7 µM (active)
2,COc1ccc(COC(=O)NC(C(=O)O)c2ccccc2)cc1 (stereo unspecified),inactive
3,O=C(COc1cccc(Cl)c1)NCc1ccccc1,inactive
4,COc1cc(C(C)=O)ccc1OC(C)C(=O)Nc1ccc(S(=O)(=O)N2CCCC2)cc1 (stereo unspecified),inactive
5,CC(C)(C)C(=O)CN1C2=NCCN2c2ccccc21,inactive
6,COC(=O)C1=C(c2c(C)noc2C)C[C@@H]2CC[C@H]1N2C(=O)NCc1ccc2c(c1)OCO2,inactive
7,COc1ccc(C(CCN(Cc2ccc(OC)c(OC)c2)C(=O)CCl)c2ccccc2)cc1 (stereo unspecified),2.94 µM (active)
8,Cc1ccc(S(=O)Cc2ccc(C(=O)N3CCN(C4CCCCC4)CC3)o2)cc1 (stereo unspecified),inactive
9,CCCC(NC(=O)c1ccccc1)c1nc2ccccc2n1Cc1ccc(C(=O)OC)o1 (stereo unspecified),13.1 µM (active)
10,O=C(CN1CCN(c2nc(-c3ccccc3)cs2)CC1)NCc1ccc2c(c1)OCO2,inactive
11,COc1ccc(/C=N/NC(=O)c2ccc3c(c2)OCCO3)c(OC)c1,inactive
12,O=C(/C=C/c1cccs1)c1cc(Cl)ccc1OC(=O)N1CCOCC1,10.4 µM (active)
13,C=CCc1cccc(/C=N/NC(=O)COc2ccc(-n3cnnn3)cc2)c1O,inactive
14,COc1ccccc1NC(=O)CSc1nc2sc3c(c2c(=O)n1-c1ccccc1)CCN(C)C3,1.65 µM (active)
15,COc1cccc(-c2nnc(SCCOc3ccc4c(C)cc(=O)oc4c3)o2)c1,inactive
16,C=CCn1c(=NC(=O)c2ccc(S(=O)(=O)N3CCCC3)cc2)sc2cc(NC(C)=O)ccc21,1.85 µM (active)
17,COCCCNc1nc2c(-c3cccc(C)c3)nnn2c2ccc(Cl)cc12,inactive
18,O=C(Nc1ncc([N+](=O)[O-])s1)C1COc2ccccc2O1 (stereo unspecified),inactive
19,CC(=O)c1cccc(CN2CCC(CO)(Cc3ccccc3)CC2)c1,inactive
20,COc1cc2c(cc1OC)C(c1cccc([N+](=O)[O-])c1)=NCC2,inactive
21,CCOC(=O)Nc1ccc(NC(=O)OCC)cc1,inactive
22,C=CCNC(=S)N/N=C/c1ccc(C)s1,4.65 µM (active)
23,CCSc1nc2sc3c(c2c(=O)n1-c1ccc(C)cc1)CCN(C)C3,2.62 µM (active)
24,O=C(NCCc1ccccc1)c1ccc2c(c1)N(Cc1ccccc1)CCS2,inactive

row,Compound,Potency
1,Cc1ccc(C)c(-n2c(SCC(=O)O)nc3sc4c(c3c2=O)CCCC4)c1,inactive
2,COc1ccc(NC(=O)C(=O)NCC(c2ccco2)N2CCc3ccccc3C2)cc1 (stereo unspecified),13.1 µM (active)
3,COC(=O)C1=C(c2ccc(C(C)=O)cc2)C[C@@H]2CC[C@H]1N2C(=O)NCCNC(C)=O,inactive
4,COc1ccc(-n2c(=S)[nH]c3sc4c(c3c2=O)CCc2ccccc2-4)cc1,inactive
5,Cc1cc2c(cc1C)N(Cc1ccccc1)C1=NCCCN12,11.7 µM (active)
6,CCOc1ccc(-n2c(SCC(=O)OC)nc3sc4c(c3c2=O)CCN(C)C4)cc1,0.928 µM (active)
7,Cc1cc(C)cc(N(CCC#N)C(=O)CN2C(=O)NC3(CCCC3)C2=O)c1,inactive
8,CCC(C)(C)NC(=O)C(c1ccccn1)N(C(=O)c1csnn1)c1ccccc1 (stereo unspecified),inactive
9,Cc1cc(=O)oc2ccc(OCC(=O)O)cc12,inactive
10,CC(C)c1ccc(C(=O)OC2CCOC2=O)cc1 (stereo unspecified),inactive
11,Cc1ccc(NC(=O)CNCc2ccccn2)cc1S(=O)(=O)N(C)C,16.5 µM (active)
12,Cc1csc2nc(O)c(C(=O)NCCN3CCOCC3)c(=O)n12,inactive
13,Cc1ccc(OCC(=O)Nc2ccc3oc(=O)ccc3c2)cc1C,inactive
14,CCOc1ccc(N/C(N)=N/c2nc(C)c(C)c(=O)[nH]2)cc1,inactive
15,O=C(Nc1sc2c(c1C(=O)O)CCC2)c1ccccc1F,inactive
16,Cc1ccc(NC(=O)C2CCCN2C(=O)OCc2ccccc2)cc1C (stereo unspecified),inactive
17,C=CCn1c(=NC(=O)c2cccs2)sc2cc(NC(C)=O)ccc21,inactive
18,CN(C)CCCN=Cc1c(O)n(Cc2ccco2)c(=O)[nH]c1=O,inactive
19,CN(C(=O)COC(=O)c1nc(Cl)ccc1Cl)C1CCS(=O)(=O)C1 (stereo unspecified),inactive
20,O=C(O)c1cccc(S(=O)(=O)N2CC=C(c3ccccc3)CC2)c1,inactive
21,Cc1ccc(NC(=O)c2cccs2)cc1S(=O)(=O)N(C)C,inactive
22,COC(=O)/C=C/C(=O)NCc1ccco1,inactive
23,COC(=O)COc1ccc2c(=O)c(Oc3ccccc3Br)coc2c1,inactive
24,CCN(CC(=O)Nc1cc(Cl)ccc1C)C(=O)CSCc1ccc(C)cc1,inactive

row,Compound,Potency
1,CCc1c(C)nc(N)n2c(SCC(=O)NC3CCCCC3)nnc12,inactive
2,O=C(CCCCO)c1ccc(O)c(Cl)c1,inactive
3,Cc1ccc(OCCNC(=O)CNC(=O)c2ccc(C)c(C)c2)cc1,inactive
4,COc1ccccc1-n1c(SCC(=O)O)nc2sc3c(c2c1=O)CCC3,inactive
5,Cc1c(C(=O)Nc2ccccn2)oc2ccc(Br)cc12,inactive
6,CN(C(=O)CN1C(=O)/C(=C/c2ccc(Cl)cc2)SC1=S)C1CCS(=O)(=O)C1 (stereo unspecified),inactive
7,CCOC(=O)N1CCN(C(=O)c2ccc3c(c2)N(Cc2ccc(C)cc2)CCS3)CC1,13.1 µM (active)
8,CCCc1cc(=O)[nH]c(SCC(=O)N2C(C)CCCC2C)n1 (stereo unspecified),inactive
9,CCC(C)(C)NC(=O)C(c1ccc(O)cc1)N(C(=O)Cn1nnc2ccccc21)c1ccc(NC(C)=O)cc1 (stereo unspecified),2.08 µM (active)
10,Cc1nc2sc(C(c3ccco3)N3CCOCC3)c(O)n2n1 (stereo unspecified),inactive
11,O=C(c1cc2ccccc2o1)N1CCN(S(=O)(=O)c2ccc(Cl)s2)CC1,11.7 µM (active)
12,COc1ccc2cc1Oc1ccc(cc1)C[C@H]1c3cc(c(OC)cc3CCN1C)Oc1c(O)c(OC)cc3c1[C@H](C2)N(C)CC3,2.94 µM (active)
13,C[C@H](NC(=O)OC(C)(C)C)c1nnc(SCC(=O)Nc2ccc(Br)cc2)o1,inactive
14,Cc1cccc(CN2CCC(n3nccc3NC(=O)c3ccccc3C)CC2)n1,inactive
15,O=C1C(=O)N(CCN2CCOCC2)C(c2cccc(Cl)c2)/C1=C(/O)c1ccc2c(c1)OCO2 (stereo unspecified),inactive
16,O=C(c1ccc(Br)o1)N1CCN(CCOc2ccccc2)CC1,inactive
17,O=c1oc2ccccc2c(NC2CCCCC2)c1NS(=O)(=O)c1ccc(Cl)cc1,inactive
18,COCCN1CCn2c(nc3cc(NS(C)(=O)=O)ccc32)C1,inactive
19,COc1ccc(C(C(=O)NC(C)(C)C)N(C(=O)Cn2nnc3ccccc32)c2ccc(C(C)=O)cc2)cc1O (stereo unspecified),inactive
20,COc1ccccc1NC(=O)N1CCCC1C(=O)NCc1cccs1 (stereo unspecified),inactive
21,Cn1nccc1C(=O)N1CCCC(C(=O)c2ccc(Oc3ccccc3)cc2)C1 (stereo unspecified),inactive
22,O=C(c1cccs1)N1CCN(C(=O)N2CCOCC2)CC1,inactive
23,CCOC(=O)N1CCN(C(=O)c2ccc(S(=O)(=O)c3ccc(C)cc3)c(NC(C)=O)c2)CC1,inactive
24,CCOc1ccc(-n2c(SCC(N)=O)nnc2-c2ccco2)cc1,inactive

row,Compound,Potency
1,O=C(/C=C/c1ccc(Cl)cc1Cl)NCc1ccco1,11.7 µM (active)
2,CC(C)n1c(=O)c(C=Nc2ccc(Br)cc2)c(O)n(Cc2ccco2)c1=O,13.1 µM (active)
3,CC(=O)NC(CC(=O)Nc1cccc(S(=O)(=O)N2CCCC2)c1)c1ccccc1 (stereo unspecified),inactive
4,COc1ccccc1C(=O)N(Cc1ccc(C)o1)C1CCS(=O)(=O)C1 (stereo unspecified),inactive
5,CCc1ccc2c(c1)C(c1ccc([N+](=O)[O-])cc1)=NNC(c1ccccc1)=N2,inactive
6,Cn1c(CCc2ccccc2)nnc1SCC(N)=O,inactive
7,COc1ccccc1C1SCCN1C(=O)c1ccc([N+](=O)[O-])cc1 (stereo unspecified),inactive
8,Cn1ccnc1SCC(=O)Nc1ccc2c(c1)OCCO2,inactive
9,Cc1ccc(OCc2nc3ccccc3n2C)cc1,inactive
10,C[C@H](OC(=O)n1ccnc1)[C@@H]1O[C@@]2(C)CCC[C@@H]1O2,inactive
11,CC(O)c1nc2ccccc2n1Cc1ccc([N+](=O)[O-])cc1 (stereo unspecified),inactive
12,CCOc1ccc(C(CC(=O)O)NC(=O)Cc2ccccc2)cc1OC (stereo unspecified),inactive
13,CC(Oc1ccccc1)C(=O)Nc1c2c(nn1-c1ccccc1)CS(=O)C2 (stereo unspecified),inactive
14,CC(Sc1nnc(COc2ccccc2)n1-c1ccccc1)C(=O)O (stereo unspecified),inactive
15,O=C(Oc1cccc(C(=S)N2CCOCC2)c1)c1cccc(Cl)c1,inactive
16,O=C(CN1CCN(C2CCS(=O)(=O)C2)CC1)N1N=C(c2ccc(Cl)cc2)CC1c1ccco1 (stereo unspecified),inactive
17,CCc1cc2c(=O)n(-c3ccccc3)c(SCC(=O)O)nc2s1,inactive
18,CCCn1c(C(Cc2ccccc2)NC(=O)COC)nc2ccccc21 (stereo unspecified),inactive
19,CCN1C(=NCCc2cccnc2)N[C@@H](c2ccccc2)[C@H](C(=O)OC)[C@H]1C,inactive
20,CC(C)C[C@H](NC(=O)[C@@H]1O[C@H]1C(=O)O)C(=O)NCCCCN=C(N)N,11.7 µM (active)
21,CCN(CC(=O)Nc1ccccc1OC)C(=O)CC1CC2CCC1C2 (stereo unspecified),inactive
22,CCCSc1nc2sc3c(c2c(=O)n1-c1ccc(OC)cc1)CCN(C)C3,7.38 µM (active)
23,CC(C)(C)OC(=O)Nc1ccc([C@@H](NC(=O)OC(C)(C)C)C(=O)OC(C)(C)C)cc1,2.08 µM (active)
24,C=CCNC(=S)N/N=C/c1ccc(OCc2ccccc2)cc1,inactive
